Assay outcomes: PubChem BioAssay, Broad Institute
This is a sample that favours compounds with a hit; in the whole collection about 6.8% have one here.
T cruzi growth-1 = T. cruzi proliferation inhibition; inhibition, % at 8.34 µM; actives 5.9% (n = 77,000); T. cruzi beta-gal in NIH3T3, GalScreen luminescence, 90 h;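 active means mean inhibition above about 93%, with at least 55% of replicates each passing it, limit read from the data, passing the limit was not always enough; inconclusive means only one of those two conditions holds; inactive means neither condition holds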
C diff growth = inhibitors of Clostridium difficile growth; growth activity, negative = inhibition, % at 16 µg/mL (by protocol); AID 1259249; actives 0.25% (n = 86,000); Clostridium difficile clinical isolate growth, OD600, 24 h; stronger effect = lower value;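 active means mean growth activity at or below -80% and every replicate also at or below -80%; inconclusive means mean at or below -80% but some replicate above -80%; inactive means mean growth activity above -80%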
Pf Dd2 inh = blocks growth of Plasmodium falciparum Dd2 parasites. P. falciparum Dd2 growth, SYBR Green, 72 h; stronger effect = lower value. activity change, % at 10 µM. actives 2.3% (n = 94,000); in the data active means activity change below about -80%; inconclusive means no clear call, values can overlap the other calls
T cruzi growth-2 = inhibitors of T. cruzi proliferation | T. cruzi beta-gal in NIH3T3, GalScreen luminescence, 90 h | actives 72% (n = 5,600) | shares compounds with T cruzi growth-1 | inhibition, % at 8.35 µM | AID 651739;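 active means mean replicate inhibition above about 95% and at least 55% of replicates individually reaching it, limit read from the data; inconclusive means only one of the two criteria is met; inactive means neither criterion is met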
T cruzi growth-3 = blocks T. cruzi growth in NIH3T3 host cells; shares compounds with T cruzi growth-1; T. cruzi beta-gal in NIH3T3, GalScreen luminescence, 90 h; inhibition, % at 2.09 µM; actives 21% (n = 5,600); AID 651740;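 active means mean inhibition above about 95%, with at least 55% of replicates also reaching it, limit read from the data; inconclusive means meets just one of the two conditions; inactive means meets neither condition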
NIH3T3 tox = kills mouse NIH/3T3 fibroblasts; shares compounds with T cruzi growth-1; NIH/3T3 viability, CellTiter-Glo ATP luminescence, 90 h; cytotoxicity (signal decrease), % at 8.35 µM; actives 14% (n = 5,600); AID 651742;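 active means mean signal decrease across replicates above about 35% based on untreated-well scatter, with enough replicates individually passing, limit read from the data; inconclusive means no rule stated though some were filed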
NIH3T3 tox 2 = NIH/3T3 (mouse) viability loss; shares compounds with T cruzi growth-1; AID 651744; inhibition, % at 24.9 µM; actives 56% (n = 5,600); NIH/3T3 viability, CellTiter-Glo ATP luminescence, 90 h;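 active means mean loss of cell viability signal at or above a set limit, and enough replicates individually reaching it; inconclusive means meets only the mean limit or only the replicate share; inactive means meets neither condition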
Numbers stand for hits; . = inactive; ? = inconclusive; / = not tested or not shown.

SMILES	T cruzi growth-1	C diff growth	Pf Dd2 inh	T cruzi growth-2	T cruzi growth-3	NIH3T3 tox	NIH3T3 tox 2
COc1cccc(S(=O)(=O)N(C)C[C@H]2Oc3cc(C4=CCCCC4)ccc3S(=O)(=O)N([C@@H](C)CO)C[C@@H]2C)c1	/	.	.	/	/	/	/
C[C@H](CO)N1C[C@H](C)[C@H](CN(C)S(=O)(=O)c2cccs2)Oc2ccc(NC(=O)Nc3cccc4ccccc34)cc2C1=O	.	/	.	/	/	/	/
COc1ccc(CN(C)C[C@@H]2OCCCC[C@@H](C)Oc3ccc(NC(=O)Nc4ccc5c(c4)OCO5)cc3C(=O)N([C@@H](C)CO)C[C@H]2C)cc1	.	/	.	/	/	/	/
CC(C)NC(=O)N(C)C[C@@H]1Oc2c(NS(=O)(=O)c3cccs3)cccc2C(=O)N([C@H](C)CO)C[C@@H]1C	.	.	.	/	/	/	/
C[C@H]1CCCCO[C@@H](CN(C)Cc2ccc3c(c2)OCO3)[C@@H](C)CN([C@@H](C)CO)C(=O)c2cc(NC(=O)Nc3ccc(C(F)(F)F)cc3)ccc2O1	121	.	-89	.	116	47	105
C[C@@H]1CN([C@H](C)CO)C(=O)c2cc(NC(=O)c3ccncc3)ccc2O[C@@H](C)CCCCO[C@H]1CN(C)C(=O)Nc1ccc(F)cc1	.	.	.	/	/	/	/
O=C(Nc1ccccc1F)N1CCCCN2[C@@H](CO)[C@@H](c3ccc(C4=CCCC4)cc3)[C@@H]2C1	.	.	.	/	/	/	/
COc1ccc2c3c([nH]c2c1)[C@@H](CO)N(C(=O)NC1CCCC1)CC31CN(S(C)(=O)=O)C1	/	.	.	/	/	/	/
COc1ccc(-c2ccc3c(c2)[C@@H]2[C@@H](CCN2S(=O)(=O)c2ccc(F)cc2)[C@H](CO)N3C)cc1	/	.	.	/	/	/	/
C[C@@H]1CCCCO[C@@H](CN(C)S(=O)(=O)c2cccs2)[C@@H](C)CN([C@H](C)CO)C(=O)c2cc(NS(=O)(=O)c3cn(C)cn3)ccc2O1	/	.	.	/	/	/	/
C[C@H]1CN([C@@H](C)CO)S(=O)(=O)c2ccc(C3=CCCCC3)cc2O[C@@H]1CN(C)Cc1cccnc1	/	.	.	/	/	/	/
O=C(C[C@H]1CC[C@H]2[C@@H](COC[C@@H](O)CN2C(=O)Nc2ccc(Cl)c(Cl)c2)O1)NCc1ccc(F)cc1	.	.	.	/	/	/	/
C/C=C/c1ccc2c(c1)O[C@@H](CN(C)Cc1ccncc1)[C@@H](C)CN([C@@H](C)CO)S2(=O)=O	109	.	.	96	101	.	29
COc1ccc2c3c([nH]c2c1)[C@H](CO)N(CC1CC1)CC31CN(C(=O)c2ccc(F)cc2)C1	/	.	.	/	/	/	/
OC[C@H]1Nc2ccc(-c3cccc(F)c3)cc2[C@@H]2[C@H]1CCN2Cc1ccncc1	97	.	.	102	.	.	89
CNC[C@H]1OCCCC[C@@H](C)Oc2ccc(NC(=O)Nc3ccc(C(F)(F)F)cc3)cc2C(=O)N([C@@H](C)CO)C[C@H]1C	.	.	.	/	/	/	/
O=C(C[C@H]1CC[C@H]2NC[C@@H](O)COC[C@@H]2O1)NC1Cc2ccccc2C1	.	.	/	/	/	/	/
O=C(c1cccc(F)c1)N1CC[C@@H]2[C@@H](CO)Nc3ccc(-c4cccc(F)c4)cc3[C@@H]21	.	.	.	/	/	/	/
CC(C)c1ccc(NC(=O)C[C@H]2CC[C@H]3[C@@H](COc4ccc(NC(=O)Nc5ccc(F)c(F)c5)cc4C(=O)N3C)O2)cc1	100	.	.	103	.	.	?
C[C@H]1CCCCO[C@@H](CN(C)C(=O)c2ccccc2)[C@@H](C)CN([C@@H](C)CO)C(=O)c2cc(NC(=O)Nc3ccc(C(F)(F)F)cc3)ccc2O1	.	.	.	/	/	/	/
C[C@H]1CN([C@@H](C)CO)C(=O)Cc2cc(NC(=O)C3CC3)ccc2O[C@@H]1CN(C)Cc1ccc(Cl)c(Cl)c1	.	.	.	/	/	/	/
Cc1ccc(S(=O)(=O)NCC[C@H]2CC[C@H](NC(=O)c3cccc(F)c3)[C@@H](CO)O2)cc1	.	/	.	/	/	/	/
C[C@H](CO)N1C[C@H](C)[C@@H](CN(C)C(=O)Nc2ccc(F)cc2)OCCCC[C@H](C)Oc2ccc(NC(=O)Cc3ccccc3)cc2C1=O	98	.	.	?	.	.	.
COc1cccc(-c2ccc3c(c2)O[C@@H](CN(C)C(=O)C2CCCCC2)[C@H](C)CN([C@H](C)CO)S3(=O)=O)c1	104.5	.	.	96.1	.	.	91.2
C[C@@H]1CN([C@@H](C)CO)C(=O)c2cc(C#Cc3ccccc3F)cnc2O[C@H]1CN(C)S(=O)(=O)c1ccccc1	120.5	.	.	109.6	.	.	25.1
C[C@H]1CCCCO[C@H](CN(C)C(=O)Nc2ccc(F)cc2)[C@@H](C)CN([C@@H](C)CO)C(=O)c2cc(NC(=O)Nc3cccc4ccccc34)ccc2O1	117	.	.	113	.	.	.
COCC(=O)N1[C@H](C#N)[C@@H](c2ccccc2)[C@@H]1CO	.	.	.	/	/	/	/
